# Values joined by “and” are separate entries in the source; they are usually repeats but may differ in a detail not shown here. Equal values may be shown once. About 83,000 compounds went through this panel and 20% of them were active in at least one assay; those are over-represented in the sample as a whole.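 Compound tested at a single concentration for 48 hours in 96-well plates; a percent growth value below 10 was scored as active.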 Active and inactive are the calls of the source.
# System: ACHN renal
# Test: NCI-60 one-dose screen, 48 h (100 = growth as untreated, 0 = no growth, -100 = all killed)
# Details: 10 µM
# Procedure: Growth inhibition of the ACHN human tumor cell line is measured as a screen for anti-cancer activity. Cells are grown in 96 well plates and exposed to the test compound for 48 hours. Compounds are tested at a single concentration, which is 10^-5 M for most compounds. The reported endpoint is percent growth (GI% or GIPRCNT), where numbers from 0 - 100% represent growth inhibition, and numbers from -100% - 0 represent cell death. For example, a value of 40 represents 60% growth inhibition. A value of 0 means no net growth occurred over the course of the experiment. A value of -40 indicates 40% of cells at the beginning of the experiment died by the end of the experiment. A value of -100 means all cells are dead at the end of the experiment.
# NCI-60 Human Tumor Cell Lines Screen was performed using the standard one-dose NCI protocol, which is described in more detail at https://dtp.cancer.gov/discovery_development/nci-60/default.htm.
# Compounds with GIPRCNT values below 10 were considered active. Activity score was based on GIPRCNT using the following formula: […]
# Score is 0 for GIPRCNT values of 100 or above, 50 for GIPRCNT values of 0, and 100 for GIPRCNT values of -100.
row,Structure (SMILES),growth
1,S=c1nc[nH]c2nc[nH]c12,50% (inactive)

# Same assay, conditions: 10 µM unless noted
row,Structure (SMILES),growth
1,COC(=O)CCOc1ccccc1,91.8% (inactive)
2,CCCC(=O)OCC(COC(=O)CCC)OC(=O)CCC,108% (inactive)
3,Nc1[nH][nH]c(=O)c1N=Nc1ccccc1,91.2% (inactive) and 104% (inactive)
4,S=c1ccc2ccccc2[nH]1,101% (inactive) and 109% (inactive)
5,O=C1C=CC[C@H](/C=C/c2ccccc2)O1,33.4% (inactive) and -36.3% (active)
6,C/C(=C\c1ccccc1)C(O)C(=O)c1nc2ccc([N+](=O)[O-])cc2[nH]c1=O (stereo not given),81% (inactive)
7,O=[N+]([O-])c1cccc2ccc(N/N=C/c3ccccc3O)nc12,68.4% (inactive) and 103% (inactive)
8,O=[N+]([O-])c1ccc(NC2CCCCC2)nc1,101% (inactive) and 97.5% (inactive)
9,O=C1c2ccccc2C(c2ccccc2)C1c1ccccc1 (stereo not given),98% (inactive)
10,CCN(CC)CCNC(=O)c1ccc(NCN2C(=O)NC(c3ccccc3)(c3ccccc3)C2=O)cc1,107% (inactive) and 104% (inactive)
11,CN(C)C(=N)N=C(N)N,92.8% (inactive) and 115% (inactive)
12,O=C1Cc2ccccc2C(=O)N1,82.1% (inactive)
13,CCCCC/C(C)=N\NC(N)=S,92.6% (inactive)
14,Nc1c(S(=O)(=O)O)cc(Br)c2c1C(=O)c1ccccc1C2=O,108% (inactive) and 107% (inactive)
15,O=[N+]([O-])c1ccc(N/N=C/C2CCCCCC2)c([N+](=O)[O-])c1,70.4% (inactive)
16,CCNCc1ccccc1,110% (inactive)
17,CC(=O)Oc1ccc(C(c2ccc(OC(C)=O)cc2)c2ccccn2)cc1,82.5% (inactive) and 81.1% (inactive)
18,CN(C)c1ccc(C(=N)c2ccc(N(C)C)cc2)cc1,50.9% (inactive) and 49.9% (inactive)
19,O=S(=O)(O)c1ccc2cc(O)ccc2c1,106% (inactive)

row,Structure (SMILES),growth
1,CC1(CO)CCCC1NCCNC1CCCC1(C)CO (stereo not given),105% (inactive) and 100% (inactive)
2,N=C(N=C(N)N)N1CCOCC1,103% (inactive)
3,C=CCN1C(=O)c2ccccc2C1=O,102% (inactive)
4,CC(=O)Oc1ccc(C2(c3ccc(OC(C)=O)cc3)C(=O)Nc3ccccc32)cc1,67.6% (inactive) and 63% (inactive)
5,Cc1cc(NC(=O)NC(=O)c2ccccc2N(C)C)ccc1Oc1ncc(Br)cn1,-17% (active) and 56.7% (inactive)
6,CCOC(=O)C1=CC(=O)CC(C)(C)O1,102% (inactive) and 106% (inactive)
7,COc1ccc(C(=O)C(O)c2ccc(OC)cc2)cc1 (stereo not given),109% (inactive) and 112% (inactive)
8,Cc1cnc(N)s1,96.2% (inactive)
9,O=C(N=C1C(=O)C2(CCCCC2)C2(N=C(c3ccccc3)OC2=O)C12CCCCC2)c1ccccc1 (stereo not given),80.5% (inactive)
10,Cc1cc2ccccc2c2cc3ccccc3cc12,92.8% (inactive)
11,Clc1ccc(/C=C/c2ccc3ccccc3n2)cc1,55.8% (inactive) and 93.3% (inactive) and 83% (inactive)
12,CS(=O)(=O)OCC1NC(=O)C(COS(C)(=O)=O)NC1=O (stereo not given),93.7% (inactive) and 85.9% (inactive)
13,COc1ccc(/C=N/NC(N)=S)cc1,101% (inactive)
14,O=C1c2ccccc2CN1c1ccccc1,99% (inactive)
15,C/C=C/C(=O)OCCCCCCCCCCCC,103% (inactive)
16,CCCCCCC(C)CC1=C(O)c2ccccc2C(=O)C1=O (stereo not given),37.5% (inactive)
17,O=C(O)/C=C/C=C/c1ccccc1,103% (inactive) and 109% (inactive)
18,Cc1c(Cl)cc(Cl)c(N)c1Cl,115% (inactive)
19,OCCSc1ccc(Cl)cc1,99.6% (inactive) and 95.1% (inactive)

# Same assay, conditions: 50 µM
row,Structure (SMILES),growth
1,S=c1nc[nH]c2nc[nH]c12,20.5% (inactive)

# Reference: PubChem BioAssay (NCI)
